Values joined by “and” are separate entries in the source; they are usually repeats but may differ in a detail not shown here. Equal values may be shown once. Among all 5,500 compounds or so, about 2,000 (36%) were called active. About 18% were inconclusive and are not listed. Rule as the data show it: active = normalized growth mostly below about 0.91 (no sharp cut-off); inconclusive = no clear call, values can overlap the other calls; inactive = mostly above about 0.92. Some of the results follow.
Experiment: chemical genetic growth profiling, strain panel (AID 1159580);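 also: tested at 20 µM; growth read once vehicle control cultures reached saturation at 30 °C; 1 = growth at the plate median or of vehicle wells; lower values mean less growth of the strain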
Conditions: growth OD

Measured: normalized growth

O=C1N=C(O)CN1/N=C\c1ccc(-c2ccc([N+](=O)[O-])cc2)o1
inactive: S. cerevisiae deletion strains, locus YJR075W, strain HOC1, stronger effect = lower value 1.03 and 0.99 | S. cerevisiae deletion strains, locus YKL009W, strain mrt4, stronger effect = lower value 1.04 | S. cerevisiae deletion strains, locus YKL068W, stronger effect = lower value 1.03 | S. cerevisiae deletion strains, locus YKL085W, strain MDH1 (second series), stronger effect = lower value 1.02 | S. cerevisiae deletion strains, locus YKL085W, strain MDH1, stronger effect = lower value 1.02 | S. cerevisiae deletion strains, locus YKL160W, strain elf1, stronger effect = lower value 0.994 | S. cerevisiae deletion strains, locus YKL190W, strain CNB1, stronger effect = lower value 1.02 | S. cerevisiae deletion strains, locus YKR001C, strain vps1, stronger effect = lower value 1.03 | S. cerevisiae deletion strains, locus YKR026C, strain gcn3, stronger effect = lower value 0.99 | S. cerevisiae deletion strains, locus YKR091W, strain srl3, stronger effect = lower value 0.98 | S. cerevisiae deletion strains, locus YLL001W, strain dnm1, stronger effect = lower value 1 | S. cerevisiae deletion strains, locus YLL026W, stronger effect = lower value 0.997 | S. cerevisiae deletion strains, locus YLL041C, strain sdh2, stronger effect = lower value 0.97 | S. cerevisiae deletion strains, locus YLR027C, strain aat2, stronger effect = lower value 0.988 | S. cerevisiae deletion strains, locus YLR039C, strain RIC1, stronger effect = lower value 1.05 | S. cerevisiae deletion strains, locus YLR058C, strain SHM2, stronger effect = lower value 1.02 | S. cerevisiae deletion strains, locus YLR102C, strain apc9, stronger effect = lower value 1.03 | S. cerevisiae deletion strains, locus YLR113W, strain HOG1, stronger effect = lower value 1.02 | S. cerevisiae deletion strains, locus YLR221C, strain rsa3, stronger effect = lower value 0.994 | S. cerevisiae deletion strains, locus YLR258W, strain gsy2, stronger effect = lower value 0.994 | S. cerevisiae deletion strains, locus YLR262C, strain YPT6 (second series), stronger effect = lower value 0.933 | S. cerevisiae deletion strains, locus YLR262C, strain YPT6, stronger effect = lower value 1.05 | S. cerevisiae deletion strains, locus YLR268W, strain sec22, stronger effect = lower value 1.01 | S. cerevisiae deletion strains, locus YLR320W, strain mms22, stronger effect = lower value 0.966 | S. cerevisiae deletion strains, locus YLR330W, strain CHS5, stronger effect = lower value 1.02 | S. cerevisiae deletion strains, locus YLR342W, strain FKS1 (second series), stronger effect = lower value 1 | S. cerevisiae deletion strains, locus YLR342W, strain FKS1, stronger effect = lower value 0.986 | S. cerevisiae deletion strains, locus YLR357W, strain rsc2, stronger effect = lower value 0.931 | S. cerevisiae deletion strains, locus YLR370C, strain arc18, stronger effect = lower value 0.985 | S. cerevisiae deletion strains, locus YLR371W, strain rom2, stronger effect = lower value 1.02 | S. cerevisiae deletion strains, locus YLR384C, strain iki3, stronger effect = lower value 0.974 | S. cerevisiae deletion strains, locus YLR418C, strain cdc73, stronger effect = lower value 1.02 | S. cerevisiae deletion strains, locus YML016C, strain PPZ1, stronger effect = lower value 1.02 | S. cerevisiae deletion strains, locus YML032C, strain rad52, stronger effect = lower value 1.03 | S. cerevisiae deletion strains, locus YML120C, strain ndi1, stronger effect = lower value 0.988 | S. cerevisiae deletion strains, locus YML124C, strain tub3, stronger effect = lower value 1.03 | S. cerevisiae deletion strains, locus YMR058W, strain fet3, stronger effect = lower value 0.972 | S. cerevisiae deletion strains, locus YMR078C, strain ctf18, stronger effect = lower value 1.04 | S. cerevisiae deletion strains, locus YMR125W, strain sto1, stronger effect = lower value 0.974 | S. cerevisiae deletion strains, locus YMR129W, stronger effect = lower value 0.98 | S. cerevisiae deletion strains, locus YMR205C, strain PFK2, stronger effect = lower value 0.996 | S. cerevisiae deletion strains, locus YMR223W, strain ubp8, stronger effect = lower value 1.02 | S. cerevisiae deletion strains, locus YMR231W, strain pep5, stronger effect = lower value 0.993 | S. cerevisiae deletion strains, locus YMR263W, strain SAP30, stronger effect = lower value 1.02 and 0.999 | S. cerevisiae deletion strains, locus YMR307W, strain GAS1, stronger effect = lower value 1.05 | S. cerevisiae deletion strains, locus YNL067W, strain RPL9B, stronger effect = lower value 1.02 | S. cerevisiae deletion strains, locus YNL071W, strain lat1, stronger effect = lower value 0.978 | S. cerevisiae deletion strains, locus YNL128W, strain TEP1, stronger effect = lower value 1.04 and 1.01 | S. cerevisiae deletion strains, locus YNL153C, strain GIM3, stronger effect = lower value 1.01 and 1.03 | S. cerevisiae deletion strains, locus YNL175C, strain NOP13, stronger effect = lower value 1.01 | S. cerevisiae deletion strains, locus YNL183C, strain NPR1, stronger effect = lower value 0.96 | S. cerevisiae deletion strains, locus YNL197C, strain WHI3, stronger effect = lower value 1.03 | S. cerevisiae deletion strains, locus YNL209W, strain ssb2, stronger effect = lower value 0.979 | S. cerevisiae deletion strains, locus YNL224C, strain SQS1, stronger effect = lower value 0.998 | S. cerevisiae deletion strains, locus YNL233W, strain BNI4, stronger effect = lower value 1.01 | S. cerevisiae deletion strains, locus YNL248C, strain rpa49, stronger effect = lower value 0.974 | S. cerevisiae deletion strains, locus YNL250W, strain rad50, stronger effect = lower value 1.06 | S. cerevisiae deletion strains, locus YNL271C, strain bni1, stronger effect = lower value 1.02 | S. cerevisiae deletion strains, locus YNL298W, strain CLA4, stronger effect = lower value 1.05 | S. cerevisiae deletion strains, locus YNL307C, strain MCK1, stronger effect = lower value 1.02 | S. cerevisiae deletion strains, locus YNL322C, strain KRE1 (second series), stronger effect = lower value 0.976 | S. cerevisiae deletion strains, locus YNL322C, strain KRE1, stronger effect = lower value 1.03 and 0.967 | S. cerevisiae deletion strains, locus YNR049C, strain mso1, stronger effect = lower value 0.988 | S. cerevisiae deletion strains, locus YNR052C, strain pop2, stronger effect = lower value 1.03 | S. cerevisiae deletion strains, locus YOL006C, strain TOP1, stronger effect = lower value 1.02 | S. cerevisiae deletion strains, locus YOL012C, strain htz1 0.991 | S. cerevisiae deletion strains, locus YOL147C, strain pex11, stronger effect = lower value 1.03 | S. cerevisiae deletion strains, locus YOR001W, strain rrp6, stronger effect = lower value 1.02 | S. cerevisiae deletion strains, locus YOR061W, strain CKA2, stronger effect = lower value 1.02 | S. cerevisiae deletion strains, locus YOR069W, strain VPS5, stronger effect = lower value 1.01 | S. cerevisiae deletion strains, locus YOR070C, strain gyp1, stronger effect = lower value 0.996 | S. cerevisiae deletion strains, locus YOR080W, strain dia2, stronger effect = lower value 0.989 | S. cerevisiae deletion strains, locus YOR083W, strain WHI5 (second series), stronger effect = lower value 1.03 | S. cerevisiae deletion strains, locus YOR083W, strain WHI5, stronger effect = lower value 0.977 | S. cerevisiae deletion strains, locus YOR106W, strain vam3, stronger effect = lower value 0.972 | S. cerevisiae deletion strains, locus YOR136W, strain idh2, stronger effect = lower value 1.03 | S. cerevisiae deletion strains, locus YOR144C, strain elg1, stronger effect = lower value 1.03 | S. cerevisiae deletion strains, locus YOR184W, strain ser1, stronger effect = lower value 1.04 | S. cerevisiae deletion strains, locus YOR231W, strain MKK1, stronger effect = lower value 1.03 | S. cerevisiae deletion strains, locus YOR265W, strain rbl2, stronger effect = lower value 0.986 | S. cerevisiae deletion strains, locus YOR270C, strain vph1, stronger effect = lower value 0.911 | S. cerevisiae deletion strains, locus YOR290C, strain snf2, stronger effect = lower value 0.961 | S. cerevisiae deletion strains, locus YOR316C, strain cot1, stronger effect = lower value 1.02 | S. cerevisiae deletion strains, locus YPL051W, strain arl3, stronger effect = lower value 0.999 | S. cerevisiae deletion strains, locus YPL055C, strain LGE1, stronger effect = lower value 1.02 | S. cerevisiae deletion strains, locus YPL078C, strain atp4, stronger effect = lower value 0.973 | S. cerevisiae deletion strains, locus YPL106C, strain sse1, stronger effect = lower value 0.981 | S. cerevisiae deletion strains, locus YPL240C, strain hsp82, stronger effect = lower value 0.993 | S. cerevisiae deletion strains, locus YPL241C, strain CIN2, stronger effect = lower value 1.02 and 1 | S. cerevisiae deletion strains, locus YPL256C, strain CLN2, stronger effect = lower value 1 | S. cerevisiae deletion strains, locus YPR119W, strain clb2, stronger effect = lower value 1.02 | S. cerevisiae deletion strains, locus YPR141C, strain kar3, stronger effect = lower value 1.04 | S. cerevisiae deletion strains, locus YPR163C, strain tif3, stronger effect = lower value 1.03 | S. cerevisiae deletion strains, locus YPR167C, strain met16, stronger effect = lower value 1.04 | S. cerevisiae deletion strains, strain wtn01, stronger effect = lower value 1.03 | S. cerevisiae strains, strain wild type, stronger effect = lower value 1.02
